According to PubChem BioAssay AID1034 (Columbia University Molecular Screening Center, 2008):
Some of the results follow.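 How the source made its calls: active means activation above 30% in triplicate retests at 2 µM, then confirmed by visual review of the well images; inactive means the rest.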

Experiment: enhancers of VCAM1 induction in HUVEC – imaging, triplicate retest, confirmation (AID 1034);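 further: scaled per plate between unstimulated and TNFa-stimulated DMSO control wells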
Details: HUVEC TNFa-stimulated VCAM-1 immunofluorescence imaging; at 2 µM; hits give high values

activation, inactive:
CCCOc1cc(C)c(S(=O)(=O)n2nnc3ccccc32)cc1C -4.7%
Cc1cccc2cc(CN(Cc3ccc4c(c3)OCO4)Cc3nnnn3C3CCCC3)c(=O)[nH]c12 4.1%
COc1ccc(/C=N/Nc2nc3ccccc3o2)cc1OC -3.9%
CCCCN(C)C(=O)C1CCN(Cc2ccccn2)CC1 -13%
CC1(C)CC(=O)C=C(N2CCCC2)C1 -17.7%
CCN(CC(=O)Nc1ccc2c(c1)OCCO2)Cc1cc(=O)oc2cc(C)c(C)cc12 -6.7%
CCOc1ccc(N=C2NC(=O)S/C2=C\c2ccc(O)cc2)cc1 -20.4%
COc1ccc(OC)c(N=Cc2c(O)[nH]c3ccccc23)c1 -13.9%
CC(=O)c1cnn(-c2cc(Oc3ccc(F)cc3)ncn2)c1C -14.8%
O=C(Nc1ccncc1)c1c(F)cccc1F -14.6%
CCOc1cc(-c2cc(-c3ccc(OC)cc3)nc(N)c2C#N)ccc1O -5.2%
CC1=NN(C(C)C)C(=O)C1 -8.4%
COCCNS(=O)(=O)c1cc(Br)ccc1OC -14.1%
